Where “and” joins values, the source holds several entries; their conditions need not be identical. Identical values can stand only once. Screen size: about 86,000 compounds; about 220 (0.26%) were called active. Shown is part of a subset that was picked to be rich in actives. Unmarked numbers belong to inactive results.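 The calls were made as follows: active = mean growth activity at or below -80% and every replicate also at or below -80%; inconclusive = mean at or below -80% but some replicate above -80%; inactive = mean growth activity above -80%.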
Assay: C. difficile growth inhibitors, primary screen, HTS (AID 1259249);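 also: 0% = DMSO wells and -100% = levofloxacin 16 µg/mL wells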
Conditions: Clostridium difficile clinical isolate growth, OD600, 24 h; active compounds read low; screened at 16 µg/mL (by protocol)
With COc1ccc(C#Cc2ccc([C@@H]3[C@H](CO)N4C(=O)CN(C(C)=O)C[C@@H]34)cc2)cc1 the growth activity, negative = inhibition was -6.73%. With N#Cc1ccc(-c2ccc(C3[C@H]4CNC[C@@H]3N4S(=O)(=O)c3ccccc3F)cc2)cc1 (some centres not stated) the growth activity, negative = inhibition was 29.2%. Compound O=C(Cc1ccccc1)N1CC2(C1)[C@H](c1ccccc1)[C@@H](CO)N2C(=O)c1cccnc1 has a growth activity, negative = inhibition of 1.92%. Compound CC(=O)N1[C@H](CO)[C@H](c2ccccc2)[C@H]1CN(C(=O)c1ccccc1F)C(C)C has a growth activity, negative = inhibition of 2.62%. CO[C@H]1CN(C)C(=O)c2cc(NS(=O)(=O)c3ccccc3C)ccc2OC[C@@H](C)NC[C@@H]1C gave a growth activity, negative = inhibition of -1.27%. In the case of COc1ccccc1CN1[C@H](CO)[C@@H](c2ccccc2)C12CN(C(=O)c1cnccn1)C2, the growth activity, negative = inhibition is reported as 5.54%. For CN(C)C(=O)C[C@@H]1CC[C@H]2[C@@H](COC[C@H](O)CN2S(=O)(=O)c2ccccc2)O1, the growth activity, negative = inhibition was 0.743% and 2.09%. O=C(c1ccncc1)N1C[C@H]2[C@@H](c3ccccc31)[C@H](CO)N2Cc1ccc(F)cc1 showed a growth activity, negative = inhibition of -10.6%. CC(C)C(=O)Nc1ccc2c(c1)C(=O)N(C)[C@@H]1CC[C@@H](CC(=O)NCCc3ccccc3)O[C@H]1CO2 showed a growth activity, negative = inhibition of -2.19%. COc1ccccc1NC(=O)N1C[C@@H]2[C@H](c3ccccc31)[C@H](CO)N2CC1CCOCC1 gave a growth activity, negative = inhibition of 8.14%. With O=C(Cc1cccnc1)N1CC(=O)N2[C@@H](CO)[C@@H](c3ccc(C#CC4CCCC4)cc3)[C@@H]2C1 the growth activity, negative = inhibition was -15.5%. CCO[C@H]1OC(C(=O)N2CCCCCCC2)=C[C@@H](c2ccc(C(F)(F)F)cc2)[C@@H]1CCCO gave a growth activity, negative = inhibition of 9.8%. In the case of O=C(C1CCOCC1)N1CC2(C1)[C@H](c1ccccc1)[C@H](CO)N2Cc1ccc(Cl)cc1, the growth activity, negative = inhibition is reported as -1.43%. Work on O=C(C[C@@H]1CC[C@H](NS(=O)(=O)c2ccc(F)cc2)[C@@H](CO)O1)NCc1ccccc1F yielded a growth activity, negative = inhibition of -8.59%. With O=C(C[C@H]1CC[C@H]2[C@@H](COC[C@@H](O)CN2CC2CCCC2)O1)NCC1CC1 the growth activity, negative = inhibition was -1.93%. Compound CN1c2ccc(-c3ccccc3)cc2[C@H]2[C@H](CCN2C(=O)c2ccc3c(c2)OCO3)[C@H]1CO has a growth activity, negative = inhibition of -20.7%. CN(C)C(=O)c1ccc(-c2ccc(C3[C@@H]4CN(C(=O)Nc5ccccc5)C[C@H]3N4)cc2)cc1 (some centres not stated) gave a growth activity, negative = inhibition of 4.58%. With C[C@H](NC(=O)[C@@H]1[C@@H](CO)[C@@H]2Cn3c(ccc(-c4cccc(F)c4)c3=O)[C@@H]2N1C)c1ccccc1 the growth activity, negative = inhibition was -2.53%. CCCN1[C@H](C(=O)N[C@H](C)c2ccccc2)[C@@H](CO)[C@@H]2Cn3c(ccc(-c4cccc(F)c4)c3=O)[C@@H]21 gave a growth activity, negative = inhibition of 14.4%. With COc1ccccc1NC(=O)N1C[C@H]2[C@@H](c3ccccc31)[C@H](CO)N2Cc1ccc2c(c1)OCO2 the growth activity, negative = inhibition was -2.67%. For CCNC(=O)C[C@H]1CC[C@@H]2[C@H](COc3ccc(NC(=O)Nc4cccc(Cl)c4)cc3C(=O)N2C)O1, the growth activity, negative = inhibition was -2.43%. With COc1ccc2c3c(n(C)c2c1)[C@@H](CO)N(C(=O)CN1CCOCC1)CC31CCN(Cc2ccncc2)CC1 the growth activity, negative = inhibition was -2.85%. In the case of CCCc1cn(CC[C@@H]2CC[C@@H](NC(=O)C3CC3)[C@H](CO)O2)nn1, the growth activity, negative = inhibition is reported as -2.37%. COCC#Cc1ccc([C@@H]2[C@H](CO)N3C(=O)CN(C(=O)C4CCC4)C[C@@H]23)cc1 gave a growth activity, negative = inhibition of -5.13%. In the case of O=C(NC1CCCC1)N1CC(=O)N2[C@H](C1)[C@H](c1ccc(/C=C/c3ccccc3)cc1)[C@@H]2CO, the growth activity, negative = inhibition is reported as -1.1%. CC(C)NC(=O)N(C)C[C@H]1Oc2ncc(-c3cccc(C#N)c3)cc2C(=O)N([C@@H](C)CO)C[C@H]1C showed a growth activity, negative = inhibition of 5.25%. In the case of O=C(N[C@H]1CC[C@H](CCNS(=O)(=O)c2ccc(F)cc2)O[C@H]1CO)c1cccc(F)c1, the growth activity, negative = inhibition is reported as -5.13%. C[C@@H]1CCCCO[C@H](CN(C)C(=O)NC2CCCCC2)[C@H](C)CN([C@H](C)CO)C(=O)c2cc(NC(=O)c3ccncc3)ccc2O1 gave a growth activity, negative = inhibition of -3.74%. COc1ccc(S(=O)(=O)N2CC[C@@H]3[C@H](CO)Nc4ccc(C#Cc5cccc(OC)c5)cc4[C@@H]32)cc1 showed a growth activity, negative = inhibition of 47.9%. Work on CCN1[C@@H]2c3cccc(=O)n3C[C@H]1[C@H](CO)[C@H]2C(=O)NC1Cc2ccccc2C1 yielded a growth activity, negative = inhibition of -3.73%. Compound COc1cccc(NC(=O)C[C@@H]2CC[C@H]3[C@@H](COc4ccc(NC(=O)C5CCC5)cc4C(=O)N3C)O2)c1 has a growth activity, negative = inhibition of -1.63%. For COCCNC(=O)C[C@H]1CC[C@@H]2[C@@H](COc3ccc(NC(=O)C4CCOCC4)cc3C(=O)N2C)O1, the growth activity, negative = inhibition was -4.68%. Compound CCCNC(=O)N1CCC2(CC1)CN(C(=O)CN1CCOCC1)[C@H](CO)c1[nH]c3cc(OC)ccc3c12 has a growth activity, negative = inhibition of 5.44%. In the case of CC(=O)N1[C@H](CNC(=O)CN(C)C)[C@H](c2ccc(C3=CCCC3)cc2)[C@@H]1CO, the growth activity, negative = inhibition is reported as -3.19%. Compound COc1ccc2c3c([nH]c2c1)[C@H](CO)N(C(=O)Nc1ccc(F)cc1)CC31CN(S(=O)(=O)c2cccc(F)c2)C1 has a growth activity, negative = inhibition of 0.0849%. In the case of COc1ccc2c3c(n(C)c2c1)[C@H](CO)N(C(=O)c1ccncc1)CC31CCN(CC2CC2)CC1, the growth activity, negative = inhibition is reported as -4.02%. With COc1ccc(C#Cc2cnc3c(c2)C(=O)N([C@H](C)CO)C[C@@H](C)[C@H](CN(C)C(=O)Nc2cccc(OC)c2)O3)cc1 the growth activity, negative = inhibition was -9.72%. Work on CO[C@H]1CN(C)C(=O)c2cc(NC(=O)C3CC3)ccc2OC[C@H](C)N(Cc2ccccc2)C[C@H]1C yielded a growth activity, negative = inhibition of -3.86%. With C[C@@H]1CN([C@@H](C)CO)C(=O)c2cc(NC(=O)Nc3ccc4c(c3)OCO4)ccc2O[C@@H](C)CCCCO[C@H]1CN(C)C(=O)Nc1ccc(C(F)(F)F)cc1 the growth activity, negative = inhibition was 3.76%. CO[C@H]1CN(C)C(=O)c2ccc(NC(=O)Nc3ccc(F)cc3)cc2OC[C@@H](C)NC[C@H]1C showed a growth activity, negative = inhibition of 0.388%. With O=C(CN1CCOCC1)NCC[C@@H]1CC[C@@H](NC(=O)Nc2ccccc2)[C@H](CO)O1 the growth activity, negative = inhibition was 0.549%. In the case of COCC#Cc1ccc([C@H]2[C@H]3CN(Cc4ccncc4)CCCCN3[C@H]2CO)cc1, the growth activity, negative = inhibition is reported as 13.5%. For O=C(C[C@@H]1CC[C@@H](NC(=O)C2CCOCC2)[C@H](CO)O1)NCC1CC1, the growth activity, negative = inhibition was 1.16%. In the case of COc1ccccc1CN1CC[C@@H]2[C@@H](CO)Nc3ccc(C#Cc4ccccc4)cc3[C@@H]21, the growth activity, negative = inhibition is reported as -94.5% (active). For CCS(=O)(=O)Nc1ccc2c(c1)C(=O)N(C)[C@@H]1CC[C@@H](CC(=O)NC)O[C@H]1CO2, the growth activity, negative = inhibition was 3.49%. Work on C[C@H](O)C#Cc1cnc2c(c1)C(=O)N([C@H](C)CO)C[C@@H](C)[C@@H](CN(C)C(=O)Nc1ccc(C(F)(F)F)cc1)O2 yielded a growth activity, negative = inhibition of 4.02%. C[C@@H]1CN([C@H](C)CO)C(=O)c2cc(NC(=O)Nc3ccc(C(F)(F)F)cc3)ccc2O[C@@H](C)CCCCO[C@@H]1CN(C)Cc1ccc(C(F)(F)F)cc1 showed a growth activity, negative = inhibition of 0.541%. Compound CC(C)NC(=O)N1[C@@H]2CN(C(=O)C3CCCCC3)c3ccccc3[C@@H]2[C@@H]1CO has a growth activity, negative = inhibition of -5.28%. O=C(NC1Cc2ccccc2C1)[C@@H]1[C@@H](CO)[C@@H]2Cn3c(ccc(C4=CCCC4)c3=O)[C@H]1N2CC1CC1 gave a growth activity, negative = inhibition of -0.745%. Compound O=C(C1CCC1)N1CC(=O)N2[C@@H](CO)[C@@H](c3ccc(C#Cc4cccc(F)c4)cc3)[C@@H]2C1 has a growth activity, negative = inhibition of -12.4%. Compound COCC(=O)N1CC[C@@H]2[C@@H](CO)Nc3ccc(-c4ccc(C(=O)N(C)C)cc4)cc3[C@@H]21 has a growth activity, negative = inhibition of -7.52%. For COc1ccc(CN(C)C[C@@H]2OCCCC[C@H](C)Oc3ccc(NS(=O)(=O)c4ccc(F)cc4)cc3C(=O)N([C@H](C)CO)C[C@H]2C)cc1, the growth activity, negative = inhibition was 8.17%. In the case of CCCNC(=O)N1[C@@H]2CNC[C@H]1C2c1ccc(-c2cccc(C)c2)cc1 (some centres not stated), the growth activity, negative = inhibition is reported as -6.26% and -5.23%. In the case of COc1ccc2c3c(n(C)c2c1)[C@H](CO)N(C(=O)Cc1ccccc1)CC31CCN(C)CC1, the growth activity, negative = inhibition is reported as -5.17%. With CCCNC(=O)C[C@H]1C[C@H]2c3cc(NC(=O)NC4CCCCC4)ccc3O[C@H]2[C@H](CO)O1 the growth activity, negative = inhibition was -4.2%. For CC=Cc1ccc2n(c1=O)C[C@H]1[C@H](CO)[C@@H](C(=O)NC3CCCC3)[C@@H]2N1C(=O)c1cnccn1 (mixture of isomers), the growth activity, negative = inhibition was 3.3%. In the case of CO[C@@H]1CN(C)C(=O)c2ccc(NC(=O)Nc3cc(Cl)cc(Cl)c3)cc2OC[C@H](C)NC[C@H]1C, the growth activity, negative = inhibition is reported as -99.2% (active). With COc1ccc2c3c(n(C)c2c1)[C@H](CO)N(S(=O)(=O)c1ccc(C)cc1)CC31CCN(C(=O)c2ccccn2)CC1 the growth activity, negative = inhibition was 3.65%. Compound COc1ccc2c3c(n(C)c2c1)[C@@H](CO)N(C)CC31CN(CC2CC2)C1 has a growth activity, negative = inhibition of 1.27%. COc1ccc(CN(C)C[C@H]2OCCCC[C@H](C)Oc3ccc(NS(C)(=O)=O)cc3C(=O)N([C@H](C)CO)C[C@@H]2C)cc1 showed a growth activity, negative = inhibition of -0.222%. In the case of COc1ccc(C#Cc2ccc3c(c2)[C@H]2[C@H](CCN2Cc2nccs2)[C@@H](CO)N3)cc1, the growth activity, negative = inhibition is reported as -3.82%. COc1ccc(NC(=O)Nc2ccc3c(c2)C(=O)N([C@@H](C)CO)C[C@H](C)[C@H](CN(C)Cc2ccc(C(F)(F)F)cc2)OCCCC[C@H](C)O3)cc1 showed a growth activity, negative = inhibition of 0.631%.
